As a reminder, the AC50 is the concentration giving half of the maximal activity seen.

The source made the active and inactive calls. Rule for the calls: active = hit-call score of the fitted dose curve at least 0.9, where 1 is the maximum; inconclusive = response in the unintended direction; inactive = score below 0.9.

This experiment in a line: CPHEA_Stoker_NIS_Cytotoxicity: Cytotoxicity Assessment for CPHEA's Radioactive Iodide Uptake (RAIU) Assay for Sodium/Iodide Symporter (NIS) Inhibition, Stoker and Laws Labs (AID 2283897).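 For AC50: active means loss of ATP signal versus DMSO meaning cytotoxicity.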 As for the experimental part:
CPHEA_Stoker_NIS is a cell-based, single-readout assay that uses hNIS-HEK293T-EPA, a novel human kidney cell line expressing human NIS, with measurements taken at 2 hours after chemical dosing in a 96-well plate. This radioactive iodide uptake (RAIU) assay is used to identify inhibitors of NIS-mediated iodide uptake. A parallel cytoxicity assay (Cell Titer Glo, Promega) was also run in the same cell line.CPHEA_Stoker_NIS_Cytotoxicity is one of 2 assay components measured from the CPHEA_Stoker_NIS assay. It is designed to make measurements of atp content, a form of viability reporter, as detected with bioluminescence signals by Luciferase-coupled ATP quantitation technology.Data from the assay component CPHEA_Stoker_NIS_Cytotoxicity was analyzed at the endpoint, CPHEA_Stoker_NIS_Cytotoxicity, in the positive analysis fitting direction relative to DMSO as the negative control and baseline of activity. Using a type of viability reporter, measures of ATP content for loss-of-signal activity can be used to understand the viability. To generalize the intended target to other relatable targets, this assay endpoint is annotated to the cell cycle intended target family, where the subfamily is cytotoxicity.
hNIS-HEK293T-EPA cells were seeded with a MultiFlo FX dispenser (BioTek, Winooski, VT) into ScintiPlate-96 microplates (Perkin Elmer, Waltham, MA) at a density of 4.0x10^4 cells per well in 200uL growth media and incubated for 40 hours before experimentation. On day of the assay, carrier-free 125I (Perkin-Elmer, Waltham, MA; specific activity: 17.4Ci/mg) was diluted with Hanks' balanced salt solution (Sigma, St. Louis, MO) supplemented with 10mM HEPES (uptake buffer; pH 7.4) at 5uCi/mL (288pg 125I/mL uptake buffer; 2.30nM). The assay was initiated by washing cells twice with 200uL uptake buffer using a 96-well Tecan HydroSpeed plate washer (Tecan, Mannedorf, Switzerland). Uptake buffer (59.7uL) was then added back to each well. Chemical samples (350nL at 200X) were administered using the HDR tool as previously described to achieve a 1X chemical/0.5% final DMSO concentration with subsequent addition of 10uL of 125I dilution (final [125I]: 329pM; 2.88pg/well) for a final reaction volume of 70uL/well. Cells were incubated at room temperature for 2 hours and then washed twice with 200uL ice cold uptake buffer. All uptake buffer was aspirated from wells, plates were sealed, and read on a MicroBeta2 plate reader (Perkin Elmer, Waltham, MA) using a detection protocol to measure CPM corresponding to intracellular 125I concentration. Each chemical concentration (0.001, 0.01, 0.1, 1.0, 10, and 100uM) was assayed in triplicate with three independent biological replicate plates (3 sequential cell passages). Additionally, a concentration response of NaClO4 (0.001, 0.01, 0.1, 1.0, 10, and 100uM) served as a positive control inhibition curve on each RAIU assay plate. DMSO control wells were assayed on each plate as a measure of maximum iodide uptake for normalization and determination of intra- and inter-assay variation. (Toxicol In Vitro, 2017, 40:66-78).
Turning to `CCOP(=S)(OCC)Oc1ccc([N+](=O)[O-])cc1`, the outcome was inactive. On to `CC[C@H](C)[C@H]1O[C@]2(C=C[C@@H]1C)C[C@@H]1C[C@@H](C/C=C(\C)[C@@H](O[C@H]3C[C@H](OC)[C@@H](O[C@H]4C[C@H](OC)[C@@H](NC)[C@H](C)O4)[C@H](C)O3)[C@@H](C)/C=C/C=C3\CO[C@@H]4[C@H](O)C(C)=C[C@@H](C(=O)O1)[C@]34O)O2`, for which the AC50 is 23 µM (active). `CC1(C(=O)Nc2ccc(O)c(Cl)c2Cl)CCCCC1`: the result was inactive. For `CCOP(=S)(OCC)OC(Cl)C(Cl)(Cl)Cl` (stereo unspecified), the result was inactive.

For `Cc1cc(C2CC2)nc(Nc2ccccc2)n1`, the result was inactive. In the case of `CC(COc1ccc(Oc2ccccc2)cc1)Oc1ccccn1` (stereo unspecified), the result was inactive. Still for that read-out and setting: in the case of `Nc1c(Cl)cc([N+](=O)[O-])cc1Cl` it was “inactive”; in that of `CCC(CC)Nc1c([N+](=O)[O-])cc(C)c(C)c1[N+](=O)[O-]`, “inactive”; in that of `CCOC(=O)COc1cc(-c2nn(C)c(OC(F)F)c2Cl)c(F)cc1Cl`, “inactive”. For the molecule `COc1cccc(C(=O)NN(C(=O)c2cc(C)cc(C)c2)C(C)(C)C)c1C`, the outcome was inactive.

Consider `CCC(=O)Nc1ccc(Cl)c(Cl)c1`, for which the result was inactive. `CC(C)N(C(=O)SCC(Cl)=C(Cl)Cl)C(C)C`: the AC50 is 39.8 µM (active). Regarding `CSc1nc(NC(C)C)nc(NC(C)C)n1`, the outcome was inactive. As for `CON=C(C(=O)OC)c1ccccc1CON=C(C)c1cccc(C(F)(F)F)c1`, the outcome was inactive. As to `CCCSP(=O)(OCC)Oc1ccc(Br)cc1Cl` (stereo unspecified), the outcome was inactive. On to `CCCOCC(=Nc1ccc(Cl)cc1C(F)(F)F)n1ccnc1`, for which the AC50 was 38.1 µM (active). Consider `CCOP(=S)(OCC)SCCSCC`, for which the result was inactive. With `C=C(C)[C@H]1Cc2c(ccc3c2O[C@@H]2COc4cc(OC)c(OC)cc4[C@@H]2C3=O)O1`, the outcome was inactive.

With `CSC1=N[C@@](C)(c2ccccc2)C(=O)N1Nc1ccccc1`, the outcome was inactive. `C#CCC1=C(C)C(OC(=O)C2C(C=C(C)C)C2(C)C)CC1=O` (stereo unspecified): the result was inactive. On the same count and under the same terms, next, `CCCCSP(=O)(SCCCC)SCCCC`: “inactive”; `CCOP(=S)(Oc1cnc(C(C)(C)C)nc1)OC(C)C` (stereo unspecified): “inactive”.

As to `N#CSCSC#N`, the AC50 is 41.4 µM (active). As to `CCOP(=S)(OCC)Oc1ccc2c(C)c(Cl)c(=O)oc2c1`, the AC50 was 27.7 µM (active). For `C[Si](Cn1cncn1)(c1ccc(F)cc1)c1ccc(F)cc1`, the outcome was inactive. `FC(F)C(F)(F)OCC(Cn1cncn1)c1ccc(Cl)cc1Cl` (stereo unspecified): the outcome was inactive. For the molecule `COP(=O)(OC)OC(Br)C(Cl)(Cl)Br` (stereo unspecified), the result was inactive. Still for that read-out and setting: in the case of `CCCCOC(=O)[C@@H](C)Oc1ccc(Oc2ccc(C#N)cc2F)cc1` it was “inactive”. As to `CC(C)=CC1C(C(=O)OCN2C(=O)C3=C(CCCC3)C2=O)C1(C)C` (stereo unspecified), the AC50 was 35.4 µM (active). `O=[N+]([O-])c1cc(C(F)(F)F)c(Cl)c([N+](=O)[O-])c1Nc1ncc(C(F)(F)F)cc1Cl`: the AC50 is 19.6 µM (active). With `CCCCN(CC)c1c([N+](=O)[O-])cc(C(F)(F)F)cc1[N+](=O)[O-]`, the outcome was inactive.

The values are drawn from PubChem BioAssay (EPA / NIEHS).
